# Test results: PubChem BioAssay (NCI)
# Several values for one entry are separate records, joined by “and”; a condition that tells them apart may be missing. Equal entries are not always repeated. The panel holds about 79,000 compounds, 15% with a hit somewhere; the sample as a whole holds those more often. The source holds several records for some structures; these can differ, active in one and inactive in another. Activity calls are given as the source filed them. No stated cut-off is given here; in the data, active means growth inhibition above about 70%; inactive means the rest.
# What was measured:
# [1] = NCI Yeast Anticancer Drug Screen. Data for the rad50 strain (AID 155);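 further: 0% = growth of vehicle-only cultures of the same strain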; details: S. cerevisiae rad50 strain growth inhibition, stronger effect = higher value
# Procedure, shortened: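 Vehicle-treated cultures provide the reference for the growth inhibition reported for compound-exposed, repair-deficient yeast.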
# [2] = NCI Yeast Anticancer Drug Screen. Data for the mec2-1 strain (AID 157); details: S. cerevisiae mec2-1 strain, stronger effect = higher value
# Procedure, shortened: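 Mutant yeast (mec2-1) grown with compound; growth inhibition relative to vehicle control reported.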
# [3] = NCI Yeast Anticancer Drug Screen. Data for the sgs1 mgt1 strain (AID 161);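 further: 0% = growth of cultures given vehicle only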; details: S. cerevisiae sgs1 mgt1 strain, stronger effect = higher value
# Procedure, shortened: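 Yeast cells carrying a defined DNA-repair defect were exposed to test compounds. Growth inhibition was measured relative to vehicle-treated controls.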
# [4] = NCI Yeast Anticancer Drug Screen. Data for the cln2 rad14 strain (AID 165);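 further: 0% = growth equal to vehicle treated cultures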; details: S. cerevisiae cln2 rad14 strain, stronger effect = higher value
# Procedure, shortened: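 Readout is yeast growth inhibition versus vehicle-treated controls, using a strain with cln2 and rad14 alterations exposed to compound.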
# [5] = NCI Yeast Anticancer Drug Screen. Data for the bub3 strain (AID 167); details: S. cerevisiae bub3 mutant strain, stronger effect = higher value
# Procedure, shortened: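 Mutant yeast screening strain plus compound; vehicle-treated cultures serve as the 0% inhibition reference.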
# [6] = NCI Yeast Anticancer Drug Screen. Data for the mlh1 rad18 strain (AID 175); details: S. cerevisiae mlh1 rad18 strain growth inhibition, stronger effect = higher value
# Procedure, shortened: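 Genetically defined yeast (DNA repair-deficient) exposed to compounds; growth inhibition determined relative to vehicle.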
# [7] = at 5.0 µM (retest, dose inferred, filed as 0.5)
# [8] = at 50.0 µM (retest, dose inferred, filed as 5.0)
SMILES,"growth inhibition [1, 7]","growth inhibition [1, 8]",growth inhibition ([1]; at 50.0 µM),"growth inhibition [2, 7]","growth inhibition [2, 8]",growth inhibition ([2]; at 50.0 µM),"growth inhibition [3, 7]","growth inhibition [3, 8]",growth inhibition ([3]; at 50.0 µM),"growth inhibition [4, 7]","growth inhibition [4, 8]",growth inhibition ([4]; at 50.0 µM),"growth inhibition [5, 7]","growth inhibition [5, 8]",growth inhibition ([5]; at 50.0 µM),"growth inhibition [6, 7]","growth inhibition [6, 8]",growth inhibition ([6]; at 50.0 µM)
Cc1ccc(S)cc1.[Pb],0% (inactive),30% (inactive),20.1% (inactive),2% (inactive),6% (inactive),43.1% (inactive),3% (inactive),28% (inactive),44.5% (inactive),5% (inactive),2% (inactive),-1.55% (inactive),3% (inactive),50% (inactive),95.9% (active),0% (inactive),13% (inactive),83.8% (active)
CC(=O)OC1C2(CC3N4C(=O)C5(CO)SSC4(CC31O)C(=O)N5C)OC(C)C(C)(C)C2=O (configuration not stated),67% (inactive),99% (active),90.2% (active),80% (active),100% (active),93.2% (active),68% (inactive),97% (active),92.8% (active),64% (inactive),99% (active),88.6% (active),71% (active),99% (active),91.5% (active),83% (active),99% (active),91.2% (active)
CCCCCCCCCCCCCCCC[N+](C)(C)CCBr,99% (active),98% (active),89.2% (active) and 98.8% (active),99% (active),99% (active),92.5% (active) and 99.2% (active),99% (active),99% (active),87.2% (active) and 99.3% (active),99% (active),99% (active),89.2% (active) and 99.2% (active),99% (active),99% (active),82.3% (active) and 99.1% (active),98% (active),98% (active),92.3% (active) and 99.2% (active)
CCC[CH2][Sn]1([CH2]CCC)[O]C(=O)c2cccc(C)c2[O]1,86% (active),96% (active),96.7% (active),89% (active),98% (active),97.7% (active),88% (active),94% (active),96.3% (active),86% (active),97% (active),93.3% (active),88% (active),97% (active),95.9% (active),87% (active),95% (active),98.2% (active)
O=C(c1ccc(Br)cc1)C1C(c2ccccc2)N1C1CCCCC1 (configuration not stated),1% (inactive),79% (active),95.7% (active),0% (inactive),73% (active),96.6% (active),-1% (inactive),72% (active),96.5% (active),-4% (inactive),58% (inactive),94.2% (active),4% (inactive),94% (active),95% (active),-2% (inactive),86% (active),91% (active)
CC(C)CCC[C@@H](C)[C@H]1CC[C@H]2[C@@H]3CC[C@H]4C[C@H](NCCCl)CC[C@]4(C)[C@H]3CC[C@]12C,28% (inactive),36% (inactive),52% (inactive),15% (inactive),26% (inactive),43.6% (inactive),40% (inactive),68% (inactive),49.1% (inactive),28% (inactive),7% (inactive),51% (inactive),45% (inactive),49% (inactive),42.2% (inactive),22% (inactive),27% (inactive),55% (inactive)
CC(C)(c1ccccc1)c1ccc(O)cc1,-5% (inactive),58% (inactive),98% (active),-38% (inactive),88% (active),99% (active),-7% (inactive),46% (inactive),99.7% (active),-9% (inactive),71% (active),98.8% (active),-23% (inactive),97% (active),99.5% (active),-8% (inactive),97% (active),99.5% (active)
Nc1ncc(CCCCc2ccc(NC(=O)Nc3ccc(S(=O)(=O)F)cc3)cc2)c(N)n1,-1% (inactive),60% (inactive),98.5% (active),-15% (inactive),60% (inactive),99.5% (active),-17% (inactive),75% (active),99.2% (active),-8% (inactive),57% (inactive),92.8% (active),-4% (inactive),48% (inactive),98.8% (active),4% (inactive),84% (active),99.2% (active)
O=S(=O)(CCl)C(Cl)(Cl)Cl,9% (inactive) and 5% (inactive),92% (active) and 61% (inactive),94.5% (active) and 63.5% (inactive),13% (inactive) and -32% (inactive),66% (inactive) and 49% (inactive),94.6% (active) and 62.2% (inactive),4% (inactive) and 3% (inactive),59% (inactive) and 67% (inactive),97% (active) and 51.5% (inactive),-2% (inactive) and 1% (inactive),44% (inactive) and 36% (inactive),83.6% (active) and 43.4% (inactive),36% (inactive) and 1% (inactive),80% (active) and 56% (inactive),92.7% (active) and 67.8% (inactive),5% (inactive) and 4% (inactive),86% (active) and 73% (active),95.8% (active) and 69.7% (inactive)
